From ChEMBL document CHEMBL3988442, “University of Dundee, Small-Polar-MMV Screening Library” (2021)
Screen size: about 48,000 compounds; about 13,000 (27%) showed an effect of 50% or more. The list shows a part of the results.

test system: Wolbachia pipientis; assay: Anti-Wolbachia Cell-Based Screen; assay type: functional; parameters: scale not given: in the data most compounds retested in dose-response had high values; conditions: 5 µM

Compound | Percent Effect
CCN(C(=O)CN(Cc1cccc(O)c1)C1CCC(O)CC1)C1CC1 (stereo not drawn) | 5.971%
O=C(NC1(c2nc(C3CC3)no2)CCCCC1)c1ccncc1 | -8.803%
CCSCC(C)NCc1nncn1C1CCCCC1 (stereo not drawn) | -19.08%
CCN1CCCC(C)(C(=O)NCc2nnnn2-c2ccccc2)C1 (stereo not drawn) | 65.9%
c1ccc(CCN2CCCC2c2ccnc(Nc3cnccn3)n2)cc1 (stereo not drawn) | 169.2%
Cc1ccc(NC2CCN(C(=O)c3ccc4c(c3)CCC4)CC2)nn1 | 112.2%
Cc1cc(C)n(Cc2cccc(C(=O)NCCN3CCOCC3)c2)n1 | -2.99%
CCN(CC)C(C)CNC(=O)c1cccnc1Oc1cccnc1 (stereo not drawn) | -104.8%
CCOCCC(=O)NCc1ccnc(NC2CC2)c1 | -81.15%
Cc1c(C)n(-c2ccccn2)c2nc3c(c(N)c12)CCCC3 | 16.56%
CC(C)N1CCC(CC(=O)N2CCN(Cc3nccn3C)CC2)CC1 | 103.8%
Cc1cc(NC(=O)N2CCN(C)CC2C)n(C)n1 (stereo not drawn) | -19.14%
COc1cc(CN)c(OC)c2c1OCO2.Cl | -2.392%
Cc1ccc2nc(CN3CCCCC3C(=O)N3CCOCC3)cn2c1 (stereo not drawn) | 89.82%
CC1CCCCN1CCN(C)C(=O)c1cc(CN2CCC(O)CC2)on1 (stereo not drawn) | 0.4872%
COc1ccccc1OCC(=O)N1CCC[C@]2(C[C@@H](OC)CO2)C1 | -30.12%
O=c1[nH]c(N2CC(O)C2)nc2c1cnn2-c1ccccc1 | 21.25%

Compound | Percent Effect
Cc1cc(C[C@@H]2CCC[C@H]2NCc2ccccc2C(F)(F)F)on1.O=C(O)CC(O)(CC(=O)O)C(=O)O | -4.697%
O=C(CCNS(=O)(=O)c1ccccc1)N1CCOC(c2ccccc2)C1 (stereo not drawn) | 1.988%
CCCS(=O)(=O)N1CCCC(c2cccc(C(=O)O)c2)C1 (stereo not drawn) | 9.239%
CC(NC(=O)N1CCC(CO)CC1)c1csc2ccccc12 (stereo not drawn) | -26.26%
Cc1nc(Oc2ccccc2F)sc1C(=O)O | 91.89%
Cc1ncc(S(C)(=O)=O)c(N2CCCCCC2)n1 | 3.738%
Cc1ccc(-c2ncc(C(=O)NCCS(N)(=O)=O)s2)c(C)c1 | -6.964%
Cc1nc(C2CCCN(C(=O)c3ccco3)C2)no1 (stereo not drawn) | 13.92%
Cc1n[nH]cc1CNC(=O)[C@H]1CCCCN1C(=O)OC(C)(C)C | -12.93%
Cc1cc(-c2cnc(NC3CCCCC3)nc2-c2ccco2)on1 | 96.71%
Cc1nc(CCNC(=O)C2CC(=O)N(C(C)C)C2)sc1C (stereo not drawn) | -29.36%
CCOc1cc(C)nc(N2CCN(Cc3nccn3CC)CC2)n1 | -15.08%
Clc1cccc(Cl)c1CN(CCCN1CCOCC1)Cc1cccnc1 | 149.3%
Cc1cc(CN2CC[C@H]3[C@H]2CCN3S(C)(=O)=O)oc1C.O=C(O)C(F)(F)F | -17.79%
O=C(O)C(F)(F)F.O=C(c1ccco1)N1CC[C@H]2[C@H]1CC(=O)N2c1cccnc1 | -20.41%
Cc1ncoc1C(=O)N1CCc2[nH]nc(-c3ccc4c(c3)OCO4)c2C1 | -5.297%
